From the supplement of paper PMC10849652
About 8,800 targets were measured; listed, in parts, are those with a hit and a random draw of the rest. About 0.5% of all pairs of compound and target were hits.

Tests used:
Assay in all cases: log2 fold change, soluble protein after heating vs DMSO (PISA); higher = thermal stabilisation; K562 lysate, 10 uM; active = over 0.2 and 3.5 SD of the protein, either way, in both replicates (recomputed)
[1] = compound: C#Cc1cccc(Nc2ncnc3cc(OCCOC)c(OCCOC)cc23)c1 [erlotinib]
Procedure, shortened: (§1)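 Soluble protein was defined as the supernatant remaining after 21,000xg for 90 min, following pooling of heated aliquots and adjustment to 0.5% NP-40 at 4°C. Before that, crude K562 extract at 1 mg/mL protein in PBS pH 7.4 with 1 mM MgCl2 was treated with 10 μM compound for 30 min and heated for 3 min across 48°C-58°C. Quantification used TMTpro 16plex LC-MS/MS with channel sums equalised, and values are log-two fold changes in thermal stability relative to solvent controls from duplicates.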

[2] = compound: C/C(=N\NC(=O)C1=CC(=CC=C1)S(=O)(=O)N2CCOCC2)/C3=C(C=CC(=C3)Cl)O
Procedure, shortened: as §1

[3] = compound: C1=CC(=CC=C1C2=NC3=C(N2)C=C(C=C3)C(=O)N)OC4=CC=C(C=C4)Cl
Procedure, shortened: as §1

[4] = compound: C1=CC2=C(C=CC(=C2)/C=C\3/C(=O)NC(=NCC4=CC=CS4)S3)N=C1
Procedure, shortened: as §1

[5] = compound: C1=CC2=NC=CN=C2C=C1/C=C/3\C(=O)NC(=O)S3
Procedure, shortened: as §1

[6] = compound: C1=CC=C2C(=C1)C3=NNC4=CC=CC(=C43)C2=O
Procedure, shortened: as §1

[7] = compound: C1CCN(C1)C(=O)NC2=CC=CC(=C2)NC3=NC=C(C(=N3)NCCC4=CN=CN4)Br
Procedure, shortened: as §1

[8] = compound: C1CN(CCC1(CC2=CC=C(C=C2)Cl)N)C3=NC=NC4=C3C=CN4
Procedure, shortened: as §1

[9] = compound: C1=CC=C(C=C1)C2=NC(=C(N2)C3=CC=NC=C3)C4=CC(=C(C=C4)Cl)O
Procedure, shortened: as §1

[10] = compound: C1COCCN1CCN2C3=CC=CC=C3N=C2NC(=O)C4=CC(=CC=C4)[N+](=O)[O-] [IRAK-1-4 Inhibitor I]
Procedure, shortened: as §1

Measured: log2 fold change

MMS22L (UniProt Q6ZRQ5)
inactive: [1] 0.067 | [2] 0.032 | [3] 0 | [4] -0.093 | [5] 0.037 | [6] 0.064 | [7] 0.019 | [8] -0.021

LRP1 (UniProt Q07954)
Chain of UniProt Q07954 (Q07954 whole entry, looked up): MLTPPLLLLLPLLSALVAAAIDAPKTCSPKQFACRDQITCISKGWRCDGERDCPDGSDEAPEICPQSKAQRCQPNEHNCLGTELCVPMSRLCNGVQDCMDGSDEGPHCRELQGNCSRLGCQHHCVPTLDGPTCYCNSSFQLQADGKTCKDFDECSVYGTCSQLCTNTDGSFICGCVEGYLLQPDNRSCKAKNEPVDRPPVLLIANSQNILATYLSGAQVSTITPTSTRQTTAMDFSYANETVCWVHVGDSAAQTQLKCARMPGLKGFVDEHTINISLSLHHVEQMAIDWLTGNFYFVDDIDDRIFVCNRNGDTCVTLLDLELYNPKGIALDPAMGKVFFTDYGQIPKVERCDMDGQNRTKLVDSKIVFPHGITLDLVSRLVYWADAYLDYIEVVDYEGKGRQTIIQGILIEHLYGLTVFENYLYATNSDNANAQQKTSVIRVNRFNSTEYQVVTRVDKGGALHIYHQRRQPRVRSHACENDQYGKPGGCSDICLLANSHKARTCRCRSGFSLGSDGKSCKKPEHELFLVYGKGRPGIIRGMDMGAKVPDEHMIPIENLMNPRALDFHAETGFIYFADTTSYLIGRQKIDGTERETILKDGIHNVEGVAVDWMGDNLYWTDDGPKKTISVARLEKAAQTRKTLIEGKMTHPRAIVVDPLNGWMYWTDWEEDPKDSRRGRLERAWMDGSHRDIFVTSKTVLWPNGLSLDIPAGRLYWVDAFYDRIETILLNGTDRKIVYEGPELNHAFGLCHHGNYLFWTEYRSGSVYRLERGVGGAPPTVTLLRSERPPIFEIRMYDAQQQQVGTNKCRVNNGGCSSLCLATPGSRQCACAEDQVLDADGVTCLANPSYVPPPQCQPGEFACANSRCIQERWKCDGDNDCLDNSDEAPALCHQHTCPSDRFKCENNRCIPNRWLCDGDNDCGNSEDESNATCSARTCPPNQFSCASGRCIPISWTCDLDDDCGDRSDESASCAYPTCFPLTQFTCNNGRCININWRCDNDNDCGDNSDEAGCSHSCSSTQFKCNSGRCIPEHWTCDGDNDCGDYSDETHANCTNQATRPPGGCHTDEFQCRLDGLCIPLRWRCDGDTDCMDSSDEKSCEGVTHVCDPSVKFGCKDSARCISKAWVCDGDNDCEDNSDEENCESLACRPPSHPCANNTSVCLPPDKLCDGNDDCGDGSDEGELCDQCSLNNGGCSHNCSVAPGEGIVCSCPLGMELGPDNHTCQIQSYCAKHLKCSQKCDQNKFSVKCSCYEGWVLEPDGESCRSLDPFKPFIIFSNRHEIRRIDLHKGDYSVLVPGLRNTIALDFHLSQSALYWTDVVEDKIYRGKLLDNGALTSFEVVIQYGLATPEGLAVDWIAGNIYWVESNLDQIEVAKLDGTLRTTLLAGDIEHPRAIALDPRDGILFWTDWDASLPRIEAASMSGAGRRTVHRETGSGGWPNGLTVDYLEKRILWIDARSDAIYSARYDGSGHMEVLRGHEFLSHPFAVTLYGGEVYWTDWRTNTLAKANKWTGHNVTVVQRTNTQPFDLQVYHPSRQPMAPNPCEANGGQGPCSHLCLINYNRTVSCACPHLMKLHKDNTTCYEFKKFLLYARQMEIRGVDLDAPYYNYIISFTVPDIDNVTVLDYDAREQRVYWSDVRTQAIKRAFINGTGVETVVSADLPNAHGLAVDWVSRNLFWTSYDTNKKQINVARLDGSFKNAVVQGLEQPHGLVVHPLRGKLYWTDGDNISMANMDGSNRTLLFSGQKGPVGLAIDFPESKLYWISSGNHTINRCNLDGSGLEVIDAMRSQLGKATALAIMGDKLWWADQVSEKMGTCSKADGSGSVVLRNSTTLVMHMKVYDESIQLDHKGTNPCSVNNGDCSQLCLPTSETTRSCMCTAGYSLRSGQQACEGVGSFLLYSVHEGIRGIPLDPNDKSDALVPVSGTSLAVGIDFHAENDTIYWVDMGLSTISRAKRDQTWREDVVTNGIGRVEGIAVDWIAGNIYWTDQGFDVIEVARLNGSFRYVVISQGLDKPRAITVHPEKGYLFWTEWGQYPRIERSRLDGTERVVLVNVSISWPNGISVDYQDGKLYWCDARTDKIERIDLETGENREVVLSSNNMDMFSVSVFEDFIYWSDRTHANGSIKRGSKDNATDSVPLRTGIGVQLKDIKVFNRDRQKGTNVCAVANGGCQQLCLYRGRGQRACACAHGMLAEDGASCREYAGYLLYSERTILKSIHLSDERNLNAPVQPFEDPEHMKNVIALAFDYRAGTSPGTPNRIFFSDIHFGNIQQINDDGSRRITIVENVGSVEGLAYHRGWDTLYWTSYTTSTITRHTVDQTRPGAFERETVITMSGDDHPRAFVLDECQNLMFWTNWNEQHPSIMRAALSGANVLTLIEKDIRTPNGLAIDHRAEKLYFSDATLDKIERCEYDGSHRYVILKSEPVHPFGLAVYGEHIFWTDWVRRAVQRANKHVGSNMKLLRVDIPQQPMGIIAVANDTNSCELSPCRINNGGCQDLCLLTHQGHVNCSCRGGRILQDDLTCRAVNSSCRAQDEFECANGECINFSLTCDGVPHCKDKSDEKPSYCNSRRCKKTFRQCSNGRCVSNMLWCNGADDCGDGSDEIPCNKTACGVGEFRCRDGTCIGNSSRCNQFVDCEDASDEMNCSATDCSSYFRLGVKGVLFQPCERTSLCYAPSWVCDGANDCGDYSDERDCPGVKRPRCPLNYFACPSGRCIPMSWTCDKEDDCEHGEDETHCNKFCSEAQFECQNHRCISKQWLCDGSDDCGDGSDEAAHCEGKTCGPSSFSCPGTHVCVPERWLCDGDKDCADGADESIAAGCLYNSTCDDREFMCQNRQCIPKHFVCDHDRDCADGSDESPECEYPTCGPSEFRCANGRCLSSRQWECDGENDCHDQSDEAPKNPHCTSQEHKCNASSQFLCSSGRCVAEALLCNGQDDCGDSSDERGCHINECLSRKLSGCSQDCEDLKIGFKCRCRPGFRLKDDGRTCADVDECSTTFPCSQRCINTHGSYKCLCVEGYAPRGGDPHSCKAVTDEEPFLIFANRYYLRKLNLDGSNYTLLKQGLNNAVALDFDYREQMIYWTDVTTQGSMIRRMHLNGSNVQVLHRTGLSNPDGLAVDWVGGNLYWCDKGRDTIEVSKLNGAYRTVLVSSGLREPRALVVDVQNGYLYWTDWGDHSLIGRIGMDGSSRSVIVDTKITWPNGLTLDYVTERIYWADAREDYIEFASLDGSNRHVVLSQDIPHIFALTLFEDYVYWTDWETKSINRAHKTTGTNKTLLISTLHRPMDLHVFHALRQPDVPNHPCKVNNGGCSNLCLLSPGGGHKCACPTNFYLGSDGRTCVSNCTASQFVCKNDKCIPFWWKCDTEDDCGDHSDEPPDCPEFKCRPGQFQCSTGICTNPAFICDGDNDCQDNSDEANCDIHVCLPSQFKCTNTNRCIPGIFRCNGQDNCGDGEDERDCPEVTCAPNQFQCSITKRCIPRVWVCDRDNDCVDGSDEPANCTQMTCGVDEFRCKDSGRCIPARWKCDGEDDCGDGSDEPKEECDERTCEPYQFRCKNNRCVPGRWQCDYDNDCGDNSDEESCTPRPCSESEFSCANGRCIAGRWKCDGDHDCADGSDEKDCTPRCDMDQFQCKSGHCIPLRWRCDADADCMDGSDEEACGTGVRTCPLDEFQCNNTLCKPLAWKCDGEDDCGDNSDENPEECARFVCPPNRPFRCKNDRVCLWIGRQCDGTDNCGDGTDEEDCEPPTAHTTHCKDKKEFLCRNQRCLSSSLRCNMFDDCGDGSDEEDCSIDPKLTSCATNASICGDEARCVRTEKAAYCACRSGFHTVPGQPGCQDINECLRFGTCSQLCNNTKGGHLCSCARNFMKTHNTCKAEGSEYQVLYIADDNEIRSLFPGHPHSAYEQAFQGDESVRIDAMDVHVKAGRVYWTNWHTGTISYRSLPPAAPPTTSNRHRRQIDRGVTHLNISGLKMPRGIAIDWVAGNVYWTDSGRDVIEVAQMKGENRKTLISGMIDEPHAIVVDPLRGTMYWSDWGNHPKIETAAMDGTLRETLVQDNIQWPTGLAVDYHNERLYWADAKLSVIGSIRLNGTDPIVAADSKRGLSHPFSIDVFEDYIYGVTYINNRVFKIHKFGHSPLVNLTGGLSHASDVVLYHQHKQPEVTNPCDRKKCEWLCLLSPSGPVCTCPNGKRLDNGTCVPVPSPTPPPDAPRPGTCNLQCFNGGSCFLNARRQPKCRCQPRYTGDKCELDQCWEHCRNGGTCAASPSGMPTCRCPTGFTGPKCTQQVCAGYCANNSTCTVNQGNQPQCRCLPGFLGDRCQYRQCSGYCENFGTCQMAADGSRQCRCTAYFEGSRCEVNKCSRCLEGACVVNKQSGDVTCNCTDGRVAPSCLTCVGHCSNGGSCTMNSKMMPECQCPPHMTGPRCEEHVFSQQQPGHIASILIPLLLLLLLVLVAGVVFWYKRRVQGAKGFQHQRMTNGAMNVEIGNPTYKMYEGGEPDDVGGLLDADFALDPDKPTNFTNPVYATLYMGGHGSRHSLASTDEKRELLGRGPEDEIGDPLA
inactive: [2] 0.266 | [4] -0.092 | [6] -0.211 | [7] -0.196 | [8] -0.055

LEPROT (UniProt O15243)
Chain of UniProt O15243 (O15243 whole entry, looked up): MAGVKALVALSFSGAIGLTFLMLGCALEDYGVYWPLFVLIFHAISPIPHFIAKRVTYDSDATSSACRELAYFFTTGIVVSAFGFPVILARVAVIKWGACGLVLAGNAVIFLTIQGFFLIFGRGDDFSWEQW
inactive: [1] 0.176 | [3] -0.116 | [5] -0.02 | [9] -0.064 | [7] 0.122 | [8] 0.045 | [10] -0.036

LY6E (UniProt Q16553)
Chain of UniProt Q16553 (Q16553 whole entry, looked up): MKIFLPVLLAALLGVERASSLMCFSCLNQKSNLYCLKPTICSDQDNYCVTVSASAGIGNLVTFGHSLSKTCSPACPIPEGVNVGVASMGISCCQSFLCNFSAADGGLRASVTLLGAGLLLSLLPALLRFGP
inactive: [2] -0.095 | [4] 0.049 | [5] -0.033 | [6] -0.27 | [7] -0.02 | [8] 0.025

MEGF8 (UniProt Q7Z7M0)
inactive: [1] 0.045 | [3] 0.016 | [5] 0.013 | [9] 0.075 | [7] -0.116 | [8] 0.071
active: [10] -0.36

MAPK7 (UniProt Q13164)
inactive: [1] -0.1 | [3] 0.012 | [7] -0.057 | [8] 0.032

MAP4K4 isoform 6 (UniProt O95819)
inactive: [1] 0.006 | [3] 0.156 | [5] 0.094 | [9] -0.061 | [7] 0.003 | [8] -0.078 | [10] -0.049

LRRC9 (UniProt Q6ZRR7)
inactive: [2] -0.037 | [4] 0.02 | [6] -0.01 | [7] -0.044 | [8] -0.07

MARCHF6 (UniProt O60337)
inactive: [1] 0.004 | [2] 0.008 | [3] 0.101 | [4] 0.042 | [5] -0.202 | [6] -0.133 | [7] 0.047 | [8] -0.023

MME (UniProt P08473)
inactive: [1] 0 | [3] 0.052 | [5] -0.067 | [9] 0.011 | [10] 0.095

MAPKAP1 (UniProt Q9BPZ7)
inactive: [1] -0.091 | [3] -0.059 | [9] 0.062 | [7] 0.141 | [8] -0.181 | [10] -0.19

KIF18B (UniProt Q86Y91)
inactive: [7] -0.117 | [8] 0.033

MRC2 (UniProt Q9UBG0)
inactive: [1] -0.225 | [3] 0.031 | [7] 0.011 | [8] 0.061

KRAS isoform 2 (UniProt P01116)
inactive: [1] -0.038 | [3] 0.087 | [9] -0.071 | [7] -0.044 | [8] 0.015 | [10] 0.033

MED25 isoform 3 (UniProt Q71SY5)
inactive: [1] 0.092 | [3] 0.01 | [5] -0.062 | [9] -0.006 | [7] 0.06 | [8] 0.073 | [10] 0.073

MRPL30 isoform 2 (UniProt Q8TCC3)
inactive: [1] -0.004 | [3] -0.01 | [5] -0.037 | [9] -0.03 | [7] 0.067 | [8] 0.015 | [10] 0.015

KLC1 isoform 10 (UniProt Q07866)
inactive: [1] 0.071 | [3] -0.165 | [5] 0.122 | [7] 0.241 | [8] -0.337

MRPL27 (UniProt Q9P0M9)
inactive: [1] -0.072 | [3] 0.068 | [5] -0.019 | [9] 0.056 | [7] 0.023 | [8] 0.019 | [10] -0.044

MPDZ (UniProt O75970)
inactive: [1] -0.017 | [2] -0.061 | [3] -0.095 | [4] -0.273 | [9] -0.091 | [6] 0.004 | [7] -0.099 | [8] 0.108 | [10] 0.149

LRIF1 (UniProt Q5T3J3)
inactive: [1] -0.015 | [2] 0.11 | [3] 0.046 | [9] 0 | [6] 0.1 | [7] -0.031 | [8] -0.009 | [10] -0.02
active: [4] -0.301

LRRC7 (UniProt Q96NW7)
active: [4] -0.493
inactive: [2] 0.042 | [5] -0.108 | [9] 0.065 | [6] 0.038 | [7] 0.02 | [8] 0.067 | [10] 0.048

MCUB (UniProt Q9NWR8)
Chain of UniProt Q9NWR8 (Q9NWR8 whole entry, looked up): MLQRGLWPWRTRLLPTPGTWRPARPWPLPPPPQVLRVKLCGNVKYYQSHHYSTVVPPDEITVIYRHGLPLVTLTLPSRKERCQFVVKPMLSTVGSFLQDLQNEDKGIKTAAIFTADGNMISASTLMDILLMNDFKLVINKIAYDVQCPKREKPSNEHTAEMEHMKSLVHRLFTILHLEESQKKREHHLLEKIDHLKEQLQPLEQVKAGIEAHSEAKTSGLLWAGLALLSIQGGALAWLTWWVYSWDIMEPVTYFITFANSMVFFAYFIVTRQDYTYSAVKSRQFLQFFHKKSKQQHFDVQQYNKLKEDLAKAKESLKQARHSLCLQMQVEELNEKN
inactive: [1] 0.048 | [3] -0.069 | [5] 0.209 | [9] 0.048 | [10] -0.12

MED28 (UniProt Q9H204)
inactive: [1] 0.057 | [3] 0.039 | [9] 0.045 | [10] -0.012

METTL21A (UniProt Q8WXB1)
inactive: [1] -0.074 | [3] -0.011 | [5] 0.019 | [9] -0.027 | [10] -0.04
